High-throughput results deposited in PubChem by National Center for Advancing Translational Sciences (NCATS).
Most compounds without a hit are left out; they make up all but 7.3% or so of the library.
Tau ThT inhib: qHTS for Inhibitors of Tau Fibril Formation, Thioflavin T Binding; recombinant tau K18 P301L, heparin-induced fibrillization, ThT fluorescence; Potency, µM (series often up to 57.4 µM), without a hit: at the top dose activity, negative = inhibition, actives largely listed as inhibitors; actives 2.1% (n = 270,000); AID 1460, 2008; note: nearly all actives have a fitted effect of over 55% in size
Target sequence (P10636 561-689 P618L limits assumed): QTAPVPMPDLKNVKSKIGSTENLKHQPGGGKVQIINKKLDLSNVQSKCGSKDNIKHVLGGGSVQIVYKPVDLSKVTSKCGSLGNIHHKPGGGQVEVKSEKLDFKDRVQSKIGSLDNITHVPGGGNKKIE
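Using a mix of unlabeled (15 uM) and Alexa 594-labeled (0.24 uM) tau K18 P301L, heparin-triggered fibrillization over 6 hr at 37 C was scored by ThT fluorescence.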
RORg inh: qHTS for inhibitors of ROR gamma transcriptional activity; Drosophila S2 Gal4-RORgamma UAS-luciferase reporter, 20 h; Potency, µM (doses to about 53.6 µM), without a hit: at the top dose activity change, negative = inhibition, usual class: inhibitors; actives 5.4% (n = 310,000); note: nearly all actives have a fitted effect of over 60% in size
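ROR gamma transcriptional activity was tracked as Gal4-UAS luciferase output in stably transfected Drosophila Schneider cells, with compound added 1 hr before 700 uM copper sulfate induction and a 20 hr ambient-temperature incubation.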
Gal4-VP16 FLuc: VP16 counterscreen qHTS for inhibitors of ROR gamma transcriptional activity. actives 3.5% (n = 310,000). Drosophila S2 Gal4-VP16 UAS-luciferase, luminescence, 20 h. Potency, µM (highest dose often 53.6 µM), without a hit: at the top dose activity, negative = inhibition, actives largely listed as inhibitors;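 note: Gal4-VP16 expression switched on by copper sulfate through the metallothionein promoter; nearly all actives have a fitted effect of over 50% in size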
Tau fluor counter: Counterscreen qHTS for Inhibitors of Tau Fibril Formation, Fluorescence Polarization; actives 0.93% (n = 280,000); AID 1463, 2008; Potency, µM (highest dose often 57.7 µM), for inactives: at the highest dose activity change, negative = decrease; tau K18 P301L Alexa594 fluorescence, heparin fibrillization; note: nearly all actives have a fitted effect of over 55% in size
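Human tau K18 P301L (15 uM unlabeled, 0.24 uM Alexa 594-labeled) in 100 mM sodium acetate pH 7 with 20 uM heparin, 6 hr at 37 C. ThT 30 uM added, 1 hr ambient; Alexa 594 FP and total fluorescence read at 555/632 nm.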
Tau FP inhib: qHTS for Inhibitors of Tau Fibril Formation, Fluorescence Polarization; Potency, µM (top dose mostly 57.7 µM), without a hit: top-dose activity, negative = inhibition, hits mostly inhibitors; K18 P301L tau heparin fibrillization, Alexa594 FP, 6 h; actives 0.39% (n = 280,000); Microtubule-associated protein tau (Homo sapiens), P10636; note: nearly all actives have a fitted effect of over 55% in size
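Human tau K18 […] P301L fragment, 15 uM unlabeled plus 0.24 uM Alexa 594-labeled tau (final), with compound and 20 uM heparin in 100 mM sodium acetate pH 7; 6 hr at 37 C, then Alexa 594 FP read.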
Starred values were filed as active, the others as inactive; ? = inconclusive; . = not tested or not shown; ! = not confirmed by another sample; [ ] = another dose, or the depositor's remark. Calls come from the whole dose curve; as a rule, active = well fitted curve in the direction sought with a large enough effect; inconclusive = small, poorly fitted or top-dose-only effect, or another doubt; inactive = no such curve, though single readings can be large; an effect the other way counts as inactive or inconclusive. % is set by controls: 0 for no effect and ±100 for the full control effect; potency is the fitted concentration of half-maximal effect.

SMILES	Tau ThT inhib	RORg inh	Gal4-VP16 FLuc	Tau fluor counter	Tau FP inhib
COc1cccc(C(=O)/C=C/Nc2ccc(S(=O)(=O)Nc3cccc(C(C)=O)c3)cc2)c1	?	15.4%	10µM*	?	?
Cc1ccc(/C=N/n2c(-c3ccccc3)n[nH]c2=S)cc1	.	?	2.82µM*	.	.
Cc1cccc(CS(=O)(=O)c2ncc(Cl)c(C(=O)Nc3nc4ccc(F)cc4s3)n2)c1	10µM*	.	.	-23.0%	-8.8%
Cc1cccc(Cn2c(O)c(N=NC(=S)Nc3ccccc3F)c3ccccc32)c1	-18.2%	3.16µM*	5.01µM*	?	3.7%
Cc1ccc(NC(=O)CN(C)S(=O)(=O)c2cccs2)cc1C	-9.0%	?	7.94µM*	-19.4%	2.4%
CCCCC1=CC2=C(c3ccco3)C(=O)C(C)(OC(=O)c3ccc(OC)cc3)C(=O)C2=CN1Cc1ccco1 (configuration not stated)	8.91µM*!	0.0%	1.6%	-4.2%[11.6 µM]	-0.1%[11.6 µM]
CCC(=O)Nc1ccc(/C(C)=N/NC(=O)c2c(-c3ccccc3Cl)noc2C)cc1	4.7%	2.7%	-20.9%	3.7%	4.2%
CC(=O)Nc1cc(OC(C)=O)c2nonc2c1OC(C)=O	1.12µM*	11.2µM*	?	?	2µM*
CCc1cc(SC#N)cc(C)c1NC(=O)CCl	6.6%	-44.0%	0.4%	4.6%	-2.5%
COc1ccc(C)cc1NC(=O)c1cn(C)c(=O)c2cc(OC)c(OC)cc12	-9.8%	.	.	-15.2%	-6.5%
Cc1ccc(-n2ncc(Br)c(Br)c2=O)cc1	15.8µM*	5.01µM*	2.82µM*	-18.8%	?
CCCCC(=Nc1ccc(N)cc1)C1=C(O)C(C(=O)OC)C(C)(C)CC1=O (configuration not stated)	10µM*	-18.0%	22.3%	7.94µM*[quencher]	25.1µM*
CCOc1cc(/C=N/Nc2cccc(C(=O)O)c2)ccc1OC(=O)c1ccccc1	?	-14.0%	20.1%[10 µM]	?	7.3%
COC(=O)c1[nH]c2ccccc2c1CN1CCOCC1	.	-14.5%	-11.1%	.	.
Cc1ccc(NC(=S)Nc2ccc(S(=O)(=O)Nc3ncccn3)cc2)c(C)c1	-3.1%	12.6µM*	-18.6%	0.3%	-3.4%
Oc1ccc(Cl)cc1-c1cc(-c2cccc(Br)c2)n[nH]1	-14.3%	?	0.891µM*	?	?
CCSc1ncc(Cl)c(C(=O)Nc2nc3ccc(S(C)(=O)=O)cc3s2)n1	-11.7%	.	.	-24.9%	-7.3%
O=c1c(Cl)cc(Cl)nn1-c1ccccc1	-6.4%	14.1µM*	?	3.1%	-5.1%
Cc1ccc(CCNC(=O)C(NS(=O)(=O)c2ccc3c(c2)oc(=O)n3C)C(C)C)cc1 (configuration not stated)	5.7%	.	.	1.8%	0.3%
Cc1ccc(OC(C)C(=O)N2CC(=O)Nc3ccccc32)c(C)c1 (configuration not stated)	.	-7.8%	10.5%	.	.
COc1cc(/C=N/Nc2ncc(C(F)(F)F)cc2Cl)cc(OC)c1O	?	11.2µM*	20µM*	?	-1.0%
Cc1cc(N=Nc2ccccc2)c(NCC(O)C(O)C(O)CO)cc1C (configuration not stated)	14.1µM*	17.2%	-2.2%	?	16.3%
Cc1ccc(N=Cc2ccc[nH]2)c(O)c1	15.8µM*	-18.3%[0.365 µM]	.	?	?
C/C=C1\COC(C(=O)NCCN2CCOCC2)(C(F)(F)F)C=C1C=C1CCCCC1 (configuration not stated)	.	-25.0%	-18.5%	.	.
Cc1[nH]n(C2=NCCS2)c(=O)c1N=Nc1cccc(C(F)(F)F)c1	12.6µM*	0.282µM*	0.631µM*	-16.2%	4.6%
SMILES	Tau ThT inhib	RORg inh	Gal4-VP16 FLuc	Tau fluor counter	Tau FP inhib
CC(C)COc1ccc(CNC(=S)Nc2ccccc2)cc1Cl	.	5.01µM*	12.6µM*	.	.
Cc1c(N/N=C(\C#N)C(=O)c2ccccc2)c(=O)n(-c2ccccc2)n1C	?	15.8µM*	?	-19.7%	-2.8%
COc1ccc(S(=O)(=O)N2CCOCC2)cc1NC(=O)CSc1nnc2ccccn12	0.3%	12.0%	-14.5%	4.7%	4.4%
CCc1cccc(NC(=O)CCS(=O)(=O)c2cc3c4c(c2)CCN4C(=O)CC3)c1	2.4%	.	.	-5.2%	-9.8%
O=C1/C(=C/c2cccs2)SC(=S)N1c1cccc(O)c1	20µM*	-22.6%	-8.4%	20µM*[quencher]	-11.0%
Cc1ccc(Cn2c(SCC(=O)NCc3ccc(Cl)cc3)nc3ccsc3c2=O)cc1	13.9%	.	.	9.0%	-0.4%
O=C(CSc1nncn1-c1ccccn1)Nc1cccc(Cl)c1	-5.7%	7.9%	-10.8%	-9.7%	-6.2%
